# SMARCA2 activ: increases SMARCA2 function in MMTV reporter cells; 370,000 compounds, 1% hits; MG213 cells, MMTV-luciferase reporter, dexamethasone, overnight; activation, % at 9.1 µM; AID 652017; in the data active = activation above about 7.8%;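 also: 0% = vehicle wells and 100% = reference activator wells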
# ALR inh: human ALR oxidase inhibition via reduced H2O2 | AID 485317 | 290,000 compounds, 3.8% hits | P55789 | inhibition, % (test concentration not listed) | purified ALR, DTT oxidation, H2O2 HRP-luminol luminescence;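 active = mean replicate inhibition above about 79%, with every replicate also reaching it, limit read from the data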
# Target sequence (P55789 whole entry, looked up): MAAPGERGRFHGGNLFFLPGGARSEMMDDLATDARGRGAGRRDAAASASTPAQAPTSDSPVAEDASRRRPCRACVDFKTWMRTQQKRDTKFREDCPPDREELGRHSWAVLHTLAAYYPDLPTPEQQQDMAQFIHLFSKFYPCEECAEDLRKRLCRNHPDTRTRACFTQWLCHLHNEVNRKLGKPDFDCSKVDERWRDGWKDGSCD
# beta cell repl: MIN6 beta-cell proliferation induction; MIN6 cells proliferation, ATPlite luminescence, 48 h; cells starved in 0.2% serum; 100% = growth in 10% serum; proliferation, % at 10 µM; 330,000 compounds, 0.29% hits;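 active = compounds whose signal lies at least 3.5 SD above the mean of all wells on their plate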;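 also: 0% = DMSO-treated cells in low-serum medium and 100% = 10% serum control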
# Exocytosis inh: blocks lytic granule exocytosis; TALL-104 LAMP-1 surface exposure, flow cytometry; cells stimulated with thapsigargin and PMA; inhibition, % at 10 µM; 360,000 compounds, 0.66% hits; AID 651702;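 active = inhibition above about 55%, limit read from the data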
# PfM18AAP inh: blocks P. falciparum M18 aspartyl aminopeptidase; recombinant PfM18AAP, H-Glu-NHMec fluorogenic cleavage; inhibition, % at 7.35 µM; 290,000 compounds, 1.2% hits;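 active = inhibition above the campaign mean inhibition over all tested compounds plus 3 SD, cut at about 28% in these data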;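 also: 0% = plate median of test compound wells and 100% = 2 mM ZnCl2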
# GASC-1 inh: human JMJD2C demethylase inhibition; GST-JMJD2C(1-420) H3K9me3 demethylation, DELFIA europium; inhibition, % at 2.35 µM; 330,000 compounds, 0.069% hits;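 active = more than half of a compound's replicate wells show inhibition beyond 50%, single wells judged on their own value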;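 also: signal counts dimethyl H3K9 product captured on neutravidin plate; 0% = median of DMSO wells and 100% = 0.3 times that DMSO median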
# Target sequence (Q9H3R0 1-420 limits assumed): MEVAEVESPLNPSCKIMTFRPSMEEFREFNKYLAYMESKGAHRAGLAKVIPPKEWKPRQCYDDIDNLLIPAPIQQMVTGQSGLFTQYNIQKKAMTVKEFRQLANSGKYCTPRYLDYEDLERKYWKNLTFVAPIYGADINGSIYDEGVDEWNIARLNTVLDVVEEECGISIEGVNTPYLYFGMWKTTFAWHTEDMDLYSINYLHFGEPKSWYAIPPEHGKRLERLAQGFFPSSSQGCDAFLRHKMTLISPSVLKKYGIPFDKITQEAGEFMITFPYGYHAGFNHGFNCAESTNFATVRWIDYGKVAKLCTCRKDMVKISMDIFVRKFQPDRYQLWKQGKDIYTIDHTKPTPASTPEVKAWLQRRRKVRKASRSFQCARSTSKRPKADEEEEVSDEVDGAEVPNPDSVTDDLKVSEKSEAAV
# SMARCA2 act conf: SMARCA2 activation, confirmation screen; shares compounds with SMARCA2 activ; MG213 cells, MMTV-luciferase with dexamethasone, luminescence, overnight; MG213 cells expressing E1A, Rb sequestered; DMSO wells 0%, reference activator 100%; activation, % at 9.1 µM; 3,500 compounds, 30% hits;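 active = activation above its plate's cutoff, the mean activation of tested wells plus 3 SD, cut at about 7.9% in these data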
# VP16 Luc act: activates GAL4-VP16 luciferase, flagging SMARCA2 activator hits. shares compounds with SMARCA2 activ. 3,500 compounds, 41% hits. activation, % at 9.1 µM. HEK293 GAL4-VP16 pG5luc reporter, luciferase luminescence; scaled: DMSO wells 0%, SAHA wells 100%;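 active = activation above the solvent-only control well mean plus 3 SD, averaged across control plates, cut at about 5.2% in these data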
# The depositor's hits bear a star; u = inconclusive; x = not tested or not shown. In the library only some 5.4% were active in any assay of this set; here they are far more common.
SMILES,SMARCA2 activ,ALR inh,beta cell repl,Exocytosis inh,PfM18AAP inh,GASC-1 inh,SMARCA2 act conf,VP16 Luc act
COC(=O)[C@]12C[C@H](CC(=O)NCC34CC5CC(CC(C5)C3)C4)C(=O)N(Cc3ccccc3)C1=C[C@H](C(C)C)O[C@@H]2C1CC1,-3,x,x,x,x,x,x,x
CN(C(=O)/C=C/c1cnc2ccccc2c1)C1CCCCC1,9.9*,-20,0,-1,4,-14,12*,11*
Cc1nn(-c2ccccc2)c(N)c1-c1ccccc1,11*,30,-5,-4,9,-16,8.2*,12*
CCn1c2ccccc2c2cc(/C=N/n3cnnc3)ccc21,2,x,-3,24,-4,-3,x,x
COc1cccc(-c2ncn(CCc3ccccc3OC)c2CC(C)C)c1,-6,x,x,x,x,x,x,x
N=c1oc2cc(O)ccc2cc1C(=O)Nc1ccc(F)cc1,11*,4,-5,4,3,0,4,6.7*
COc1cccc(C2(c3cccc(OC)c3)CC2C(=O)Nc2cccc3ccccc23)c1 (stereo unspecified),9.6*,-11,-3,-10,3,3,-7,1
CCc1cc2c(nc1CC)CCCN2C,-3,x,x,x,x,x,x,x
O=C(CCSCc1ccccc1F)N1CCN(c2ccccn2)CC1,12*,0,-2,-2,-1,1,6,5.7*
O=C(NC1=NCCS1)c1ccccc1Cl,-1,x,1,0,2,8,x,x
CO[C@@H]1[C@H](O)CC[C@]2(O)CN(c3ccccc3)[C@](C)([C@H](O)CC=C(C)C)[C@@H]12,-7,x,x,x,x,x,x,x
Cn1c(N)c(C(=O)Nc2ccc3ccccc3c2)sc1=S,10*,-4,3,1,21,-2,4,12*
Cc1ccccc1-c1nc(CS(=O)(=O)CC(=O)NCc2ccc(F)cc2)c(C)o1,4,-17,-3,-4,2,-9,x,x
Cc1nc(NC(=O)c2ccccc2)sc1-c1csc(Nc2ccc(Cl)cc2)n1,x,52,-6,x,2,-1,x,x
CN(C)C(=O)N1CCN(c2nc(-c3ccccc3)cs2)CC1,11*,1,-4,13,9,-5,4,5.9*
O=c1c2[nH]c3cccc(Cl)c3c2ncn1CC1CCCO1 (stereo unspecified),8.2*,-5,-3,-1,-8,5,5,3
COc1ccc(C)cc1NC(=O)c1ccccc1NS(=O)(=O)c1cccc2cccnc12,8.1*,-4,5,1,2,-10,-3,-1
COC1C(CO)OC(n2c3c(Cl)cccc3c3c4c(c5c6cccc(Cl)c6[nH]c5c32)C(=O)NC4=O)C(O)C1O (stereo unspecified),10*,x,x,-7,x,x,23*,0
Cc1noc(NS(=O)(=O)c2ccc(N/C=C\C(=O)c3ccc(F)cc3)cc2)c1C,10*,12,-1,-1,-1,-10,5,1
O=C(CSc1nnc(-c2ccccc2)n1Cc1ccco1)Nc1ccc(Oc2ccccc2)cc1,-6,x,x,x,x,x,x,x
CC(C)c1ccc(OC[C@@H](O)CN2CCC(C(O)(c3ccccc3)c3ccccc3)CC2)cc1,-5,x,x,x,x,x,x,x
C=CCN1C(=O)[C@H](CC(=O)N2CCSCC2)[C@@]2(C(=O)OCC)CCCC=C12,0,x,x,x,x,x,x,x
c1ccc(-c2nc3ccccc3nc2-c2ccc(CN3CCC(c4nc5ccccc5[nH]4)CC3)cc2)cc1,8.7*,x,x,x,x,x,0,2
COc1ccc(/C=C/C(=O)NCc2cccnc2)cc1,-3,6,0,-2,2,-3,x,x
COc1ccc(CN2C[C@@H](CO)O[C@@H](n3cnc4c(NCc5ccco5)ncnc43)C2)cc1,0,x,x,-2,x,x,x,x
SMILES,SMARCA2 activ,ALR inh,beta cell repl,Exocytosis inh,PfM18AAP inh,GASC-1 inh,SMARCA2 act conf,VP16 Luc act
CC(C)NC(=O)CCn1nnc(-c2cccs2)n1,2,x,x,x,x,x,x,x
CC1CCC(NC(=O)c2cccn2C)CC1 (stereo unspecified),8.8*,x,x,-4,x,x,11*,11*
CN(C(=O)COC(=O)Cc1c(F)cccc1Cl)c1c(N)n(Cc2ccccc2)c(=O)[nH]c1=O,9.4*,0,2,0,x,2,-2,3
Cc1cc(C)nc(NC(=O)c2ccc(Br)cc2)n1,-3,0,-4,-1,-8,-2,x,x
CCn1nc(C)c(CNC(=O)Nc2ccc3c(c2)OCO3)c1C,9.3*,x,-2,1,-4,-26,1,3
O=C(c1cc2c(c(-c3cccc(-c4ccncc4)c3)n1)[C@@H](CCO)N(C(=O)c1ccc3c(c1)OCO3)C2)N1CCOCC1,8.1*,x,x,1,x,x,9.2*,0
CC1(C)CC(=O)CC2(C1)NCC(c1ccccc1)c1c2[nH]c2ccccc12 (stereo unspecified),8.7*,x,-3,1,5,-4,-2,1
CC1(C)CCC(C)(C)c2cc(NC(=O)c3ccc(C(=O)O)cc3)ccc21,1,x,x,x,x,x,x,x
O=C(N/N=C/c1ccco1)Nc1ccccc1,10*,u,-1,4,-4,1,3,14*
Cc1nnsc1SCCNC(=O)c1c(F)cccc1F,-3,2,-2,-2,-3,-2,x,x
CCNc1nc(NCC)nc(SCCOc2ccc(C)cc2)n1,9.6*,0,-3,4,0,-4,1,5
COc1ccc(C2/C(=C(/O)c3ccccc3)C(=O)C(=O)N2c2ccccn2)cc1 (stereo unspecified),10*,23,0,2,8,0,4,1
O=C(Nc1ccc(F)cc1)N[C@@H]1C[C@@H]2O[C@H](CO)CC[C@@H]2O[C@@H]1CCc1ccc(C2=CCCC2)cc1,-3,x,x,x,x,x,x,x
O=C(Nc1ccc2c(c1)OCO2)OC1CC2CC1[C@H]1CCCCN1[C@H]2Cc1ccccc1 (stereo partly specified),-2,x,x,x,x,x,x,x
Nc1[nH]c(C(=O)c2ccccc2)c(-c2ccc(Cl)cc2F)c1C(=O)NCCc1c[nH]c2ccccc12,-3,x,x,x,x,x,x,x
CN(C(=O)C1CCC(=O)N(Cc2cccc(F)c2)C1)C1CCCCC1 (stereo unspecified),9.1*,0,-2,-2,2,-6,11*,13*
O=C(COc1cccc(C(F)(F)F)c1)Nc1cccnc1,8.4*,-7,-1,-6,-1,-9,-1,-1
CCOC(=O)N1CCN(C(=O)CS(=O)(=O)c2cn(Cc3ccc(F)cc3)c3ccccc23)CC1,8.0*,-4,-1,0,x,1,-1,3
CC(=O)N(c1ccc2oc(=O)sc2c1)S(=O)(=O)c1cccc2cccnc12,-1,x,-3,-2,14,5,x,x
